{"source": "PubChem BioAssay (NCATS)", "note": "Results filed as inconclusive are left out. Entries that show only a call come without a potency. Calls of active or inactive are those of the source. The call rests on the fitted dose curve."}
{"assay": "Cytotoxicity counterscreen for inhibitors of SARS-CoV-2 cell entry (AID 1645845); further: nearly all actives have a fitted effect of over 50% in size", "conditions": "cell viability (SARS-CoV-2 entry assay cells); series mostly up to 57.1 µM; activity change, negative = cytotoxicity: at the top concentration", "method_in_brief": "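Counterscreen run in the same HEK293-ACE2 line as the pseudotyped-particle entry assay, without particles. Viability after 48 h at 37 C was read as ATP luminescence, scaled between cell-containing and cell-free wells.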"}
{"smiles": "Nc1ccc(S(N)(=O)=O)cc1", "Potency": "inactive"}
{"smiles": "COc1ccc(C(=O)CC(=O)c2ccc(C(C)(C)C)cc2)cc1", "Potency": "inactive"}
{"smiles": "CCCCCCCCCCC[C@@H](C[C@@H]1OC(=O)[C@H]1CCCCCC)OC(=O)[C@H](CC(C)C)NC=O", "outcome": "inactive"}
{"smiles": "O=C(N[C@H](CO)[C@H](O)c1ccc([N+](=O)[O-])cc1)C(Cl)Cl", "outcome": "inactive"}
{"smiles": "CCCCCCCC/C=C/C(=O)O", "activity change, negative = cytotoxicity": "4.95% (inactive)"}
{"smiles": "CC(C)(C(=O)c1cccnc1)c1cccnc1", "outcome": "inactive"}
{"smiles": "CN/C(=C\\[N+](=O)[O-])NCCSCc1csc(CN(C)C)n1", "activity change, negative = cytotoxicity": "1.43% (inactive)"}
{"smiles": "CCCN1CCCC[C@H]1C(=O)Nc1c(C)cccc1C", "activity change, negative = cytotoxicity": "-4.12% (inactive)"}
{"smiles": "CCCCOC(=O)c1ccc(O)cc1", "outcome": "inactive"}
{"smiles": "NS(=O)(=O)c1cc2c(cc1Cl)NC(CC1CCCC1)NS2(=O)=O", "note": "(stereo not drawn)", "outcome": "inactive"}
{"smiles": "O=C(O)CCCC[C@@H]1SC[C@@H]2NC(=O)N[C@@H]21", "activity change, negative = cytotoxicity": "0.607% (inactive)"}
{"smiles": "O=C1[O][Bi][O]c2ccccc21", "outcome": "inactive [at 0.702 µM]"}
{"smiles": "CC1CCN(CCCC(=O)c2ccc(F)cc2)CC1", "activity change, negative = cytotoxicity": "3.89% (inactive)"}
{"smiles": "CO/N=C(/C(=O)N[C@@H]1C(=O)N2C(C(=O)OCOC(=O)C(C)(C)C)=C(C)CS[C@H]12)c1csc(N)n1", "activity change, negative = cytotoxicity": "1.25% (inactive)"}
{"smiles": "CCCNC(C)C(=O)Nc1ccccc1C", "note": "(stereo not drawn)", "activity change, negative = cytotoxicity": "-1.31% (inactive)"}
{"smiles": "Nc1nc(Cl)nc2c1ncn2[C@@H]1O[C@H](CO)[C@@H](O)[C@@H]1F", "activity change, negative = cytotoxicity": "-19% (inactive)"}
{"smiles": "COC(=O)N/N=C/c1c[n+]([O-])c2ccccc2[n+]1[O-]", "activity change, negative = cytotoxicity": "2.13% (inactive)"}
{"smiles": "Nc1ccc(C(=O)Oc2ccccc2)c(O)c1", "outcome": "inactive"}
{"smiles": "CC(C)COC(=O)c1ccc(N)cc1", "outcome": "inactive"}
{"smiles": "COc1ccccc1OCC(O)CO", "note": "(stereo not drawn)", "outcome": "inactive"}
{"smiles": "C=CCc1ccc(O)c(OC)c1", "outcome": "inactive"}
{"smiles": "Cc1c(I)c(=O)n(-c2ccccc2)n1C", "outcome": "inactive"}
{"smiles": "COc1ccc(C2CNC(=O)C2)cc1OC1CCCC1", "note": "(stereo not drawn)", "Potency": "inactive"}
{"smiles": "CCOCCn1c(C2CCN(CCc3ccc(C(C)(C)C(=O)O)cc3)CC2)nc2ccccc21", "outcome": "inactive"}
{"smiles": "CC(C)=CCC/C(C)=C/CO", "outcome": "inactive"}
{"smiles": "COc1c(N2C[C@@H]3CCCN[C@@H]3C2)c(F)cc2c(=O)c(C(=O)O)cn(C3CC3)c12", "outcome": "inactive"}
{"smiles": "O=C(O)CCCCCCCC(=O)O", "outcome": "inactive"}
{"smiles": "CCOC(=O)C1=C(C)NC(C)=C(C(=O)OC)C1c1cccc([N+](=O)[O-])c1", "note": "(stereo not drawn)", "activity change, negative = cytotoxicity": "4.91% (inactive)"}
{"smiles": "Nc1ncnc2c1ncn2[C@@H]1O[C@H](CO)[C@@H](O)[C@H]1O", "Potency": "inactive"}
{"smiles": "C1COC(NC(C2CC2)C2CC2)=N1", "outcome": "inactive"}
{"smiles": "CC(=O)NCc1c(I)c(NC(C)=O)c(I)c(C(=O)O)c1I", "outcome": "inactive"}
{"smiles": "CO[C@@]1(NC(=O)CSCC#N)C(=O)N2C(C(=O)O)=C(CSc3nnnn3C)CS[C@@H]21", "outcome": "inactive"}
{"smiles": "Cn1c(=O)c2[nH]c(Br)nc2n(C)c1=O", "outcome": "inactive"}
{"smiles": "CC(=O)N=c1sc(S(N)(=O)=O)nn1C", "outcome": "inactive"}
{"smiles": "Cn1c(=O)c2[nH]cnc2n(C)c1=O", "Potency": "inactive"}
{"smiles": "O=C(O)Cc1cccc2ccccc12", "outcome": "inactive"}
{"smiles": "NS(=O)(=O)c1cc(C2(O)NC(=O)c3ccccc32)ccc1Cl", "note": "(stereo not drawn)", "outcome": "inactive"}
{"smiles": "CO[C@@H]1[C@@H](OC(N)=O)[C@@H](O)[C@H](Oc2ccc3c(O)c(NC(=O)c4ccc(O)c(CC=C(C)C)c4)c(=O)oc3c2C)OC1(C)C", "Potency": "inactive"}
